In the supplement of paper PMC12067093, “Discovery and optimisation of a covalent ligand for TRIM25 and its application to targeted protein ubiquitination” (Chemical Science, 2025):
Of roughly 21,000 targets only a part is listed; those with the largest changes were picked by preference.

The targets below were run with CC1Cc2ccccc2N1C(=O)C1CCCN(C1)C(=O)CCl (mixture of isomers) [TRIM25 ligand 11 (diastereomer mixture)] (assay: probe-labelled cysteine peptide fold change vs DMSO (competition) (log2 fold change); higher = less target engagement (more negative = stronger competition)). Settings: 10 µM; THP-1; incubation time: 4 h.
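Further: competitive chemoproteomic profiling in live THP-1 cells with an iodoacetamide desthiobiotin (IA-DTB) probe, comparing probe-labelled peptide intensities in compound-treated cells against DMSO-treated controls.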

Chain of UniProt P26358 (P26358 whole entry, looked up): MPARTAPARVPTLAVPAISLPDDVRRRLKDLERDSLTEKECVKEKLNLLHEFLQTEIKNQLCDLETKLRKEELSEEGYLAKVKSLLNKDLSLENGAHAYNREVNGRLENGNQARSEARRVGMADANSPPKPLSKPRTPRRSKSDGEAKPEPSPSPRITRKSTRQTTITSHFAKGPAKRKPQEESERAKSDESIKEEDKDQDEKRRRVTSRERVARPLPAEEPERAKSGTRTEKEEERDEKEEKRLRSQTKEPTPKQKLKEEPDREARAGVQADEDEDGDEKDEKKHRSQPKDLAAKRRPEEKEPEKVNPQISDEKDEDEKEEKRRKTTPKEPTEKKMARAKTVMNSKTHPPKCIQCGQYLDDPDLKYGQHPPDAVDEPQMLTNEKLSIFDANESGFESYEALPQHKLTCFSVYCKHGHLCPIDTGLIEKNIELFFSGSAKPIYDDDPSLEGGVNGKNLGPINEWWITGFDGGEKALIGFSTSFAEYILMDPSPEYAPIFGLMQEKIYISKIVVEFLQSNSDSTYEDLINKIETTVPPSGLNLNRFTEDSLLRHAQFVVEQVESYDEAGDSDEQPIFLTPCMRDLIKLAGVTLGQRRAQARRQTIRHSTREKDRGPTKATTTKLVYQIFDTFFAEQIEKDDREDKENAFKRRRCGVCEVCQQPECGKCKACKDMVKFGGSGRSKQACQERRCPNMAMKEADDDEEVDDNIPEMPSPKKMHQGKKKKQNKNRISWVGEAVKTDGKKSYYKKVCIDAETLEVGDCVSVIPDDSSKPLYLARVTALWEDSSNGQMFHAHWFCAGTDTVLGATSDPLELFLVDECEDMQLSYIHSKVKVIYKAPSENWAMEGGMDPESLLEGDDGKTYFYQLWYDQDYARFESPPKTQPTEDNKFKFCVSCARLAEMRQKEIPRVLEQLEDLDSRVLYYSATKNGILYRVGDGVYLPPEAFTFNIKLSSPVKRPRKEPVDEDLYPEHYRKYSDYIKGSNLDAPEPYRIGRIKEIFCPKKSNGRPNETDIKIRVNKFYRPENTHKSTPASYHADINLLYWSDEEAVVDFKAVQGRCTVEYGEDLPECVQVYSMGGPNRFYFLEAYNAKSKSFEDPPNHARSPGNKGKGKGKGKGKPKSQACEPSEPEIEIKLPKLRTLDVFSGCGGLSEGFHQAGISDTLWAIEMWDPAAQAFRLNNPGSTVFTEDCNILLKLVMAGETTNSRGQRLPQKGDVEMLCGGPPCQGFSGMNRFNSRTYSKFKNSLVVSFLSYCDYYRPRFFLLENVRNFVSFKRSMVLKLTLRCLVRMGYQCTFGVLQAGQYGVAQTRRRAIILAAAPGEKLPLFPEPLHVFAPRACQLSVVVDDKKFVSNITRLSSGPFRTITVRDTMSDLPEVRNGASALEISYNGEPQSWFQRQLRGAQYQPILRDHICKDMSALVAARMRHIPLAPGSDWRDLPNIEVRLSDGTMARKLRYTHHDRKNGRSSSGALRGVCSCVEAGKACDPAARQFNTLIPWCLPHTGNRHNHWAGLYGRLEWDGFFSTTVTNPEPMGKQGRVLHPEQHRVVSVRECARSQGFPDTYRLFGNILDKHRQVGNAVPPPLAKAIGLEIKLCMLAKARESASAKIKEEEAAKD
Chain of UniProt P48729 (P48729 whole entry, looked up): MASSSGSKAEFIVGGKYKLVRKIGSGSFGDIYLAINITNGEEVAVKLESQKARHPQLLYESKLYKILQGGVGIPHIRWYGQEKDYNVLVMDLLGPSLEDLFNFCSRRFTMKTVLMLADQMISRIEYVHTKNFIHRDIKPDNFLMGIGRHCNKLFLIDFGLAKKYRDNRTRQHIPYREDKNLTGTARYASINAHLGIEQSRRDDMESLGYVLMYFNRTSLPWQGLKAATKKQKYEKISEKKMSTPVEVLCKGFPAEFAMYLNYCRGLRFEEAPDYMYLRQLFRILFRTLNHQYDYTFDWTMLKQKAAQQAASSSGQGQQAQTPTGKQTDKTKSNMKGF
Chain of UniProt Q9Y3R5 (Q9Y3R5 whole entry, looked up): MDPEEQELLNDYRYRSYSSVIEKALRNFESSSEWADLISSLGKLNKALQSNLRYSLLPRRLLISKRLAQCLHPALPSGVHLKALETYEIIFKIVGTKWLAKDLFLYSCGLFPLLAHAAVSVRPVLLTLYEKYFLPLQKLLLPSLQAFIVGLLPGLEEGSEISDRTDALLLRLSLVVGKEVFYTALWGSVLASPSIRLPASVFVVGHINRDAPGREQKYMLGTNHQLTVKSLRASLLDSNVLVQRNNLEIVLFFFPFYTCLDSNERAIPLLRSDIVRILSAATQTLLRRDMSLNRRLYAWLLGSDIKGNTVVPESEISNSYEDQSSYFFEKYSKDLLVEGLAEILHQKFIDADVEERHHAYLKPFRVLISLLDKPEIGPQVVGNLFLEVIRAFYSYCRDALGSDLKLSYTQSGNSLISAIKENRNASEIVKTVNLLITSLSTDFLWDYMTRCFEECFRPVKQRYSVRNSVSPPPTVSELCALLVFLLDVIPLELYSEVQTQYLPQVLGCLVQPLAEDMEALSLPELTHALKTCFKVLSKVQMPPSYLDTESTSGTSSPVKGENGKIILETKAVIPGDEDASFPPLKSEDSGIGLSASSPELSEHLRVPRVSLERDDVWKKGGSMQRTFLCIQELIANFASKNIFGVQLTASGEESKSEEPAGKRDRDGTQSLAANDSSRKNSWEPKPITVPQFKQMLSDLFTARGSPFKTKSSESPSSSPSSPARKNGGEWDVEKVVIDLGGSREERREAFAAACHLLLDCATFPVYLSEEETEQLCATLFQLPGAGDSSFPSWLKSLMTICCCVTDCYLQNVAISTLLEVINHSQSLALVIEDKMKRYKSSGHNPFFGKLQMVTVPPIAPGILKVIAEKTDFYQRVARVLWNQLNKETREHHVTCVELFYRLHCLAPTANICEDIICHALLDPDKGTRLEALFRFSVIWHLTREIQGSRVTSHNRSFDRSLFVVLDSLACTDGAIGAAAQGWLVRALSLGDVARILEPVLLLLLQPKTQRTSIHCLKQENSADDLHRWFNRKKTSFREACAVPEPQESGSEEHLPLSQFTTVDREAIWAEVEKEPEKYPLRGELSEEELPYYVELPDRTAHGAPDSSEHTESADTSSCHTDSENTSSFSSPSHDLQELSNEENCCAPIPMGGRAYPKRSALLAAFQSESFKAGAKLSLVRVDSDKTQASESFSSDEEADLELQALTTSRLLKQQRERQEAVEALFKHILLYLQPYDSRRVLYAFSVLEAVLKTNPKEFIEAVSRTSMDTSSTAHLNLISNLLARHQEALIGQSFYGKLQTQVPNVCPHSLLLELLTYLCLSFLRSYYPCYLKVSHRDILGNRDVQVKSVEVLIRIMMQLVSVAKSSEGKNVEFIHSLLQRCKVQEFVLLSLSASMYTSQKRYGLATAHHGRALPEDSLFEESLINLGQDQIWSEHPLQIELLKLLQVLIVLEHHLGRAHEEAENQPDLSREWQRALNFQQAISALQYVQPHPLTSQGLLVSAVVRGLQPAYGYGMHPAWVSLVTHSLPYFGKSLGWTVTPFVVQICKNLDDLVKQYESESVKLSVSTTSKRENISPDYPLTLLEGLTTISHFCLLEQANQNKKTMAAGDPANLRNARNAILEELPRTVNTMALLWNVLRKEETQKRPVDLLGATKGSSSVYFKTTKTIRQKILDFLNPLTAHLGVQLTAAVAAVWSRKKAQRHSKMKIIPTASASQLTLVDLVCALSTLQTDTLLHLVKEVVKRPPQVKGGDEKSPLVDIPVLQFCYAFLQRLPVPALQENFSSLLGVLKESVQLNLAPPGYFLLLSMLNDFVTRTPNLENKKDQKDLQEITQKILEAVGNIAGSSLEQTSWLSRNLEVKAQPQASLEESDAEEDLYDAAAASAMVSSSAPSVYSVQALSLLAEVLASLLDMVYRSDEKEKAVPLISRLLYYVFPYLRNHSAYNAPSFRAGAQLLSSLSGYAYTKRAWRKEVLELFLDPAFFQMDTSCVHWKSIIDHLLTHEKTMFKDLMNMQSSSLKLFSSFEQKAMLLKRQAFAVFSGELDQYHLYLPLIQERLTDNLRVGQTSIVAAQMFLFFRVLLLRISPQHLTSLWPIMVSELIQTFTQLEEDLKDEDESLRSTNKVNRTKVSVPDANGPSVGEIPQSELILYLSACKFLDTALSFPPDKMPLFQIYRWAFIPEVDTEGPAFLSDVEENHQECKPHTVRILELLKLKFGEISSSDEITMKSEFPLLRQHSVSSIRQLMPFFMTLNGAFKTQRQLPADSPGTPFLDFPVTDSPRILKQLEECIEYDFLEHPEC
Chain of UniProt P26196 (P26196 whole entry, looked up): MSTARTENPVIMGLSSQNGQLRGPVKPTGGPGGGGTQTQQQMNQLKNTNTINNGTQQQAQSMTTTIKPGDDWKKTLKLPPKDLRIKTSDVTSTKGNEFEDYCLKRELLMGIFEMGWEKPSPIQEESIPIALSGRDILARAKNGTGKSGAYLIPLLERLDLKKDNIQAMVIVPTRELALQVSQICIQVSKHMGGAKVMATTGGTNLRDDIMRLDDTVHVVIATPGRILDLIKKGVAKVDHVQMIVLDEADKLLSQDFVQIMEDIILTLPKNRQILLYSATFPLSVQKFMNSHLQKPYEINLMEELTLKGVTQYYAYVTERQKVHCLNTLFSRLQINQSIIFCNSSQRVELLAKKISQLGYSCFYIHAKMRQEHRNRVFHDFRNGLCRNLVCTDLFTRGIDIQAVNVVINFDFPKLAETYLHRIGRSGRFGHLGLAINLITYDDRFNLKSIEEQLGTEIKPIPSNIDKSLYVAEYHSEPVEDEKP
Chain of UniProt Q9BPW9 (Q9BPW9 whole entry, looked up): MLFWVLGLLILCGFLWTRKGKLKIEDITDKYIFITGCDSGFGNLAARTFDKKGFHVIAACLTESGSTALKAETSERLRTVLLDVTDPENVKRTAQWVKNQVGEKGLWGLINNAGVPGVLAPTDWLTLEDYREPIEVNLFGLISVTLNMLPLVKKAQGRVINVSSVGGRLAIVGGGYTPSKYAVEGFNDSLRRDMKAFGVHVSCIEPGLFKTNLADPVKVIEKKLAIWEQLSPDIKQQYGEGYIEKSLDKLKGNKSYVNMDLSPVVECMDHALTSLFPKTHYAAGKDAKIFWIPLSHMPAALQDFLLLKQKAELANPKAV

Target	probe-labelled cysteine peptide fold change
CTNNBL1_Q8WYA6_370_VLDHAMIGPEGTDNCHK (UniProt Q8WYA6)	-0.0184
DENR_O43583_44_VLYCGVCSLPTEYCEYMPDVAK (UniProt O43583)	-0.0798
DNM1L_O00429_300_LLMHHIRDCLPELK (UniProt O00429)	-0.355
DDX42_Q86XP3_339+346_ELCQQIHAECK (UniProt Q86XP3)	-0.0625
DHRS7_Q9Y394_233_TELATYPGIIVSNICPGPVQSNIVENSLAGEVTK (UniProt Q9Y394)	-0.0824
DYNC1LI2_O43237_104_CNVWILDGDLYHK<|>DYNC1LI1_Q9Y6G9_117_CNVWILDGDLYHK (UniProt Q9Y6G9+O43237)	-0.0068
DDX28_Q9NUL7_453_DILLCTDIASR (UniProt Q9NUL7)	0.0908
DIP2B_Q9P265_1282_TCVVVAEERPR<|>DIP2C_Q9Y2E4_1263_TCVVVAEERPR (UniProt Q9Y2E4+Q9P265)	0.0276
DNM2_P50570-3_427_CVDLVVSELATVIK (UniProt P50570)	-0.0402
COX17_Q14061_23+24_KPLKPCCACPETK (UniProt Q14061)	-0.386
CSTF2_P33240_62_GYGFCEYQDQETALSAMR (UniProt P33240)	-0.512
DNAJC10_Q8IXB1_161_EFDAAVNSGELWFVNFYSPGCSHCHDLAPTWR (UniProt Q8IXB1)	0.476
CSNK1A1_P48729_249_MSTPVEVLCK (UniProt P48729)	-0.305
DYNC1H1_Q14204_4644_GVAVLCTE (UniProt Q14204)	0.0055
DDX6_P26196_324_VHCLNTLFSR (UniProt P26196)	0.158
DPYSL2_Q16555_133_SCCDYSLHVDISEWHK (UniProt Q16555)	0.131
DHCR24_Q15392_393_CLQQALHTFQNDIHVYPIWLCPFILPSQPGLVHPK (UniProt Q15392)	0.14
DCTN4_Q9UJW0_280_CEHNLSKPEFNPTSIK (UniProt Q9UJW0)	0.246
DHRS9_Q9BPW9_60_GFHVIAACLTESGSTALK (UniProt Q9BPW9)	0.105
DPP8_Q6V1X1_611_LSSPEDDPTCK (UniProt Q6V1X1)	0.0995

Target	probe-labelled cysteine peptide fold change
DHX30_Q7L2E3_286_LSTLTLLWPCPMTFVAK (UniProt Q7L2E3)	-0.558
DPP9_Q86TI2_184_TQCSGPR (UniProt Q86TI2)	-0.111
DIAPH1_O60610_1227_AGCAVTSLLASELTK (UniProt O60610)	-0.0516
CPNE8_Q86YQ8_118_HDFLGQVFCTLGEIVGSQGSR (UniProt Q86YQ8)	0.132
CYTH1_Q15438_323_EVEDSKKPNCFELYIPDNK (UniProt Q15438)	-0.213
DDX17_Q92841_166+199_GGDVCPKPVFAFHHANFPQYVMDVLMDQHFTEPTPIQCQGFPLALSGR (UniProt Q92841)	-0.612
DOP1B_Q9Y3R5_70_LAQCLHPALPSGVHLK (UniProt Q9Y3R5)	0.262
DIDO1_Q9BTC0_455_CGAQAGIK (UniProt Q9BTC0)	-0.117
CORO7_P57737_691_IVWVCDGR (UniProt P57737)	0.154
CTR9_Q6PD62_196_TNPGCPAEVR (UniProt Q6PD62)	-0.0355
DYNC1H1_Q14204_4438_QDLADVVQVCEGK (UniProt Q14204)	0.0826
DIAPH2_O60879_484_LDIDLTHLIDSCVNK (UniProt O60879)	0.0266
DLD_P09622_484_VCHAHPTLSEAFR (UniProt P09622)	0.111
DCP1A_Q9NPI6_39_QHDPYITSIADLTGQVALYTFCPK (UniProt Q9NPI6)	0.179
DHX15_O43143_774_IAPQYYDMSNFPQCEAKR (UniProt O43143)	-0.432
DNMT1_P26358_580_HAQFVVEQVESYDEAGDSDEQPIFLTPCMR (UniProt P26358)	0.0642
DSTN_P60981_39_AVIFCLSADK (UniProt P60981)	-0.0558
DYNC1H1_Q14204_3573_WQASSLPADDLCTENAIMLK (UniProt Q14204)	-0.0171
DARS_P14868_130_IGSCTQQDVELHVQK (UniProt P14868)	0.0673
